Inconclusive results are not listed. Where a structure was tested more than once in an assay, its records may differ in their call. Activity calls are given as the source filed them. The calls were made as follows, unless noted: active = hit-call score of the fitted dose curve at least 0.9, where 1 is the maximum; inactive = score below 0.9.
Key:
[1] = BSK_LPS_PGE2: BioMAP Diversity Plus: LPS Assay for Prostaglandin E2 (PGE2) Biomarker Activity (AID 2283082); details: primary human HUVEC with PBMC; actives raise or lower the signal;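 as to AC50: secreted prostaglandin E2 measured by ELISA in LPS-stimulated co-culture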
Summary of the method: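 HUVEC plus PBMC co-culture stimulated with LPS; secreted PGE2 quantified by ELISA 24 h after chemical dosing. Activity fitted bidirectionally against DMSO as negative control and baseline; parallel SRB total-protein staining served as cytotoxicity check.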

[2] = read-out: Macrophage colony-stimulating factor (MCSF), CSF1 (gene 1435); assay: BSK_LPS_MCSF: BioMAP Diversity Plus: LPS Assay for Macrophage colony-stimulating factor (MCSF) Biomarker Activity (AID 2283083); details: primary human HUVEC with PBMC; actives raise or lower the signal
Summary of the method: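 Compound is added to a human vascular primary co-culture of umbilical vein endothelium and blood mononuclear cells. After 24 h, M-CSF is quantified by ELISA. Signal changes are fitted in both directions against DMSO.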

[3] = read-out: Tissue Factor, F3 (gene 2152); assay: BSK_LPS_TissueFactor: BioMAP Diversity Plus: LPS Assay for Tissue Factor Biomarker Activity (AID 2283084); details: primary human HUVEC with PBMC; actives raise or lower the signal
Summary of the method: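 In this co-culture system of umbilical vein endothelium with PBMC, stimulated with LPS, cell-surface CD142 is detected by ELISA at 24 h. Endpoint values derive from bidirectional fitting, DMSO serving as baseline.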

[4] = read-out: Tumor necrosis factor (Homo sapiens) (UniProt P01375); assay: BSK_LPS_TNFa: BioMAP Diversity Plus: LPS Assay for Tumour Necrosis Factor alpha (TNFa) Biomarker Activity (AID 2283085); details: primary human HUVEC with PBMC; actives raise or lower the signal
Summary of the method: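 Human umbilical vein endothelial cells co-cultured with PBMC were exposed to test chemical and TNFa measured by ELISA 24 h after dosing. Bidirectional curve fitting was done relative to DMSO as negative control and baseline.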

[5] = read-out: Vascular cell adhesion molecule 1 (VCAM1), VCAM1 (gene 7412); assay: BSK_LPS_VCAM1: BioMAP Diversity Plus: LPS Assay for Vascular cell adhesion molecule 1 (VCAM1) Biomarker Activity (AID 2283086); details: primary human HUVEC with PBMC; actives raise or lower the signal
Summary of the method: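 Human umbilical vein endothelial cells co-cultured with peripheral blood mononuclear cells under LPS stimulation were exposed to test chemical for 24 h. VCAM-1 levels were then measured by ELISA, with bidirectional curve fitting relative to DMSO as negative control and baseline.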

CD38, CD38 (gene 952) = assay: BSK_SAg_CD38: BioMAP Diversity Plus: SAg Assay for CD38 Biomarker Activity (AID 2283087); details: primary human HUVEC with PBMC; actives raise or lower the signal
Summary of the method: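 Fluorescence ELISA of cell-surface CD38 served as the read-out, with either increase or decrease fitted against DMSO controls. Cells were a human umbilical vein endothelium plus PBMC co-culture under SEB/TSST-1 stimulation, measured 24 h after dosing.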

CD40, CD40 (gene 958) = assay: BSK_SAg_CD40: BioMAP Diversity Plus: SAg Assay for CD40 Biomarker Activity (AID 2283088); details: primary human HUVEC with PBMC; actives raise or lower the signal
Summary of the method: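 Fluorescence ELISA read-out of CD40 from umbilical vein endothelium plus peripheral blood mononuclear cells, sampled 24 h after dosing. Values come from bidirectional curve fitting with DMSO as baseline.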

[6] = read-out: Monocyte Chemoattractant Protein-1 (MCP1), CCL2 (gene 6347); assay: BSK_SAg_MCP1: BioMAP Diversity Plus: SAg Assay for Monocyte Chemoattractant Protein-1 (MCP1) Biomarker Activity (AID 2283090); details: primary human HUVEC with PBMC; actives raise or lower the signal
Summary of the method: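 MCP-1 levels in the endothelial–PBMC SAg co-culture were quantified by ELISA at 24 h post-dosing; both increases and decreases versus DMSO scored. Cytotoxicity monitored by SRB total protein in parallel cultures.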

[7] = read-out: E-selectin (Homo sapiens) (UniProt P16581); assay: BSK_SAg_Eselectin: BioMAP Diversity Plus: SAg Assay for Eselectin Biomarker Activity (AID 2283091); details: primary human HUVEC with PBMC; actives raise or lower the signal
Summary of the method: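 Primary human endothelial cells and peripheral blood mononuclear cells were co-cultured and exposed to chemical for 24 hours. E-selectin levels were then quantified by ELISA, with bidirectional curve fitting normalised to DMSO controls.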

[8] = read-out: Monokine induced gamma interferon (MIG), CXCL9 (gene 4283); assay: BSK_SAg_MIG: BioMAP Diversity Plus: SAg Assay for Monokine induced gamma interferon (MIG) Biomarker Activity (AID 2283092); details: primary human HUVEC with PBMC; actives raise or lower the signal
Summary of the method: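 ELISA readout of MIG/CXCL9; primary human umbilical vein endothelial cells co-cultured with peripheral blood mononuclear cells; 24 h post-dose; gain/loss fit vs DMSO baseline.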

[9] = BSK_SAg_PBMCCytotoxicity: PBMC Cytotoxicity Assessment in the BioMAP Diversity Plus: SAg Assay (AID 2283093); details: primary human HUVEC with PBMC;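 also: PBMC viability measured as Alamar Blue reduction fluorescence at 546/580 nm; fitted both ways against DMSO so a hit may be loss or gain of signal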;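 as to AC50: PBMC superantigen activated with SEB plus TSST-1 one hour after compound addition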
Summary of the method: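 Human umbilical vein endothelial cells co-cultured with PBMC; PBMC (75,000/well) pre-treated with compound 1 h, then activated with SEB and TSST-1 (20 ng/mL final each) for 90 h. Alamar Blue added 6 h, fluorescence 546/580 nm; bidirectional fit versus DMSO.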

[10] = read-out: Interleukin-8 (IL8), CXCL8 (gene 3576); assay: BSK_SAg_IL8: BioMAP Diversity Plus: SAg Assay for Interleukin-8 (IL8) Biomarker Activity (AID 2283094); details: primary human HUVEC with PBMC; actives raise or lower the signal
Summary of the method: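 Human umbilical vein endothelial cells co-cultured with peripheral blood mononuclear cells; IL-8 measured by ELISA 24 h after chemical dosing. Bidirectional concentration-response fitting used DMSO as negative control and activity baseline.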

[11] = BSK_SAg_SRB: Viability Assessment in the BioMAP Diversity Plus: SAg Assay (AID 2283096); details: primary human HUVEC with PBMC;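 also: cells read one day after compound addition; hits may be either gain or loss of signal compared with DMSO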
Summary of the method: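 Endothelial/PBMC primary human co-culture; compound 24 h; fix 10% TCA, stain 0.1% SRB, A560; protein content as cytotoxicity proxy; bidirectional curve fit, DMSO = baseline.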

[12] = target: human CYP2A6, CYP2A6 (gene 1548) (UniProt P11509); assay: NVS_ADME_hCYP2A6: NovaScreen (NVS) CYP450-related Enzyme Activity (ADME) Assay for human CYP2A6 (AID 2283099; active = hit-call score of the fitted dose curve at least 0.9, where 1 is the maximum)
Summary of the method: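 Recombinant human CYP2A6 from insect cells was incubated with chemical for 0.5 h and activity read by fluorescence. Single-concentration duplicates at 10 uM preceded concentration-response testing to 20 uM, with activity referenced to acetonitrile.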

[13] = BSK_SAg_Proliferation: Cell Proliferation Assessment in the BioMAP Diversity Plus: SAg Assay (AID 2283095); details: primary human HUVEC with PBMC;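 also: relative cell number as total protein by SRB absorbance in sub-confluent culture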
Summary of the method: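 Human umbilical vein endothelial cells co-cultured with peripheral blood mononuclear cells; total protein measured by sulforhodamine B staining (0.1% SRB after 10% TCA fixation), absorbance at 560 nm, at 96 h. Bidirectional fit against DMSO baseline.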

[14] = target: human CYP19A1, CYP19A1 (gene 1588) (UniProt P11511); assay: NVS_ADME_hCYP19A1: NovaScreen (NVS) CYP450-related Enzyme Activity (ADME) Assay for human CYP19A1 (AID 2283098; active = hit-call score of the fitted dose curve at least 0.9, where 1 is the maximum;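 as to AC50: potency for inhibitors seen as loss of fluorescent enzyme signal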)
Summary of the method: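 Cell-free enzyme assay with recombinant protein and a specific fluorogenic substrate, read by fluorescence intensity 0.5 h after dosing. Primary screen ran in duplicate at 10 uM; actives were retested in concentration series. Loss of signal versus acetonitrile baseline.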

[15] = target: human CYP1A2, CYP1A2 (gene 1544) (UniProt P05177); assay: NVS_ADME_hCYP1A2: NovaScreen (NVS) CYP450-related Enzyme Activity (ADME) Assay for human CYP1A2 (AID 2283102; active = hit-call score of the fitted dose curve at least 0.9, where 1 is the maximum)
Summary of the method: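 Compounds were tested at 10 uM in duplicate against recombinant CYP1A2 produced in insect cells. Enzyme activity was measured by fluorescence 0.5 h after dosing, with loss of signal versus acetonitrile control. Active compounds were re-tested in concentration series.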

[16] = target: human CYP1A1, CYP1A1 (gene 1543) (UniProt P04798); assay: NVS_ADME_hCYP1A1: NovaScreen (NVS) CYP450-related Enzyme Activity (ADME) Assay for human CYP1A1 (AID 2283100; active = hit-call score of the fitted dose curve at least 0.9, where 1 is the maximum)
Summary of the method: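 Compounds first went through duplicate single-concentration testing at 10 uM against purified CYP1A1. Those passing a threshold such as 30% inhibition entered singleton dose-response, highest concentration 20 uM. Signal was fluorescence measured after 1 hour.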

Measured: AC50

human CYP19A1, CYP19A1 (gene 1588), sequence (P11511 whole entry, looked up): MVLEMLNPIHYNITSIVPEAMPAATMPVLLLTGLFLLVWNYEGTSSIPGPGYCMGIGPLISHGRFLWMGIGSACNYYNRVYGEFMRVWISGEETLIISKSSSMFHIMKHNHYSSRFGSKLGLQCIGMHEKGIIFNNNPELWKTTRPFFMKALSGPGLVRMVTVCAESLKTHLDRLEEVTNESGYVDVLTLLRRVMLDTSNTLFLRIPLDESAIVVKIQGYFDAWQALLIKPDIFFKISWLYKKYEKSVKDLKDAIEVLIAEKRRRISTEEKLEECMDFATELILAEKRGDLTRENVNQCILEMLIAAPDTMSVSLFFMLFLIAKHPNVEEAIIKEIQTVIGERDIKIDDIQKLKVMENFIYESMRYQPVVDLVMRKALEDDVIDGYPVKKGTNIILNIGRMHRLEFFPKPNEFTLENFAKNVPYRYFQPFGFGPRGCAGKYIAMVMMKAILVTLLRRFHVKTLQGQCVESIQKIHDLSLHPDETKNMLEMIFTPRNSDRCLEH
E-selectin (Homo sapiens), sequence (P16581 whole entry, looked up): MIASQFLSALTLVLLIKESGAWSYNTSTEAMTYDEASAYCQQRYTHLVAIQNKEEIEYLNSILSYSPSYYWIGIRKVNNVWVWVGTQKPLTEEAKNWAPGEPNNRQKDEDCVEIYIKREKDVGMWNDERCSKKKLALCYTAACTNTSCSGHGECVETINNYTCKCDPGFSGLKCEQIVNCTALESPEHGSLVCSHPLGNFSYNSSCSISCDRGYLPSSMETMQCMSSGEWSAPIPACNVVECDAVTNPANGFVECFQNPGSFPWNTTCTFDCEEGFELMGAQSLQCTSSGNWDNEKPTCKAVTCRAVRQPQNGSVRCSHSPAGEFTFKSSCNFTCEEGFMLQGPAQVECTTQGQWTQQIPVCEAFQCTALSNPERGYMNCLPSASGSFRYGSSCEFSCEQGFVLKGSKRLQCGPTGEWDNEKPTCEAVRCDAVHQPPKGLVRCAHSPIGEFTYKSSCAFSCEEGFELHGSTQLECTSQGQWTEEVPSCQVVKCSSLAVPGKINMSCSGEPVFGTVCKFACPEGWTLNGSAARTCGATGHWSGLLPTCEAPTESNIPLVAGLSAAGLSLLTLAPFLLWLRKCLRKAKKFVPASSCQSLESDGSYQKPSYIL
Tumor necrosis factor (Homo sapiens), sequence (P01375 whole entry, looked up): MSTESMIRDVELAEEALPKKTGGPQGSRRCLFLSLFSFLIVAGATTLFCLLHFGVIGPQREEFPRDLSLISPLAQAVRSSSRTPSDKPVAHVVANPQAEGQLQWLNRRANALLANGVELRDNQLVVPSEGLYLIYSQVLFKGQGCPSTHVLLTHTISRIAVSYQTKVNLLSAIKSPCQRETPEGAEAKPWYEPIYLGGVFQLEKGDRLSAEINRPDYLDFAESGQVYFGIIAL
human CYP1A2, CYP1A2 (gene 1544), sequence (P05177 whole entry, looked up): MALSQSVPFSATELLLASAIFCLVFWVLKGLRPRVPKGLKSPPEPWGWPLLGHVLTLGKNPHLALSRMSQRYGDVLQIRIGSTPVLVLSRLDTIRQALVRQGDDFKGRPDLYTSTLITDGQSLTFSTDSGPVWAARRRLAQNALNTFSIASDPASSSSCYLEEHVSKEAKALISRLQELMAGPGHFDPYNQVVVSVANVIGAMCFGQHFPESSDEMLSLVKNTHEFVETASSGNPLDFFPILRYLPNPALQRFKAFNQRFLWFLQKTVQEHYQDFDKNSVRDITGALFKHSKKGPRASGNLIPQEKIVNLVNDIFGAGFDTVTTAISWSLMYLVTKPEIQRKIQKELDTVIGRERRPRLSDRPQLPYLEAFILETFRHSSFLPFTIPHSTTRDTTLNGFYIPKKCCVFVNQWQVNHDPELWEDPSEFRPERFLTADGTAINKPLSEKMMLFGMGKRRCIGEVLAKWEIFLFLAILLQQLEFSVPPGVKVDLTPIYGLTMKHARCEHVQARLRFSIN
human CYP2A6, CYP2A6 (gene 1548), sequence (P11509 whole entry, looked up): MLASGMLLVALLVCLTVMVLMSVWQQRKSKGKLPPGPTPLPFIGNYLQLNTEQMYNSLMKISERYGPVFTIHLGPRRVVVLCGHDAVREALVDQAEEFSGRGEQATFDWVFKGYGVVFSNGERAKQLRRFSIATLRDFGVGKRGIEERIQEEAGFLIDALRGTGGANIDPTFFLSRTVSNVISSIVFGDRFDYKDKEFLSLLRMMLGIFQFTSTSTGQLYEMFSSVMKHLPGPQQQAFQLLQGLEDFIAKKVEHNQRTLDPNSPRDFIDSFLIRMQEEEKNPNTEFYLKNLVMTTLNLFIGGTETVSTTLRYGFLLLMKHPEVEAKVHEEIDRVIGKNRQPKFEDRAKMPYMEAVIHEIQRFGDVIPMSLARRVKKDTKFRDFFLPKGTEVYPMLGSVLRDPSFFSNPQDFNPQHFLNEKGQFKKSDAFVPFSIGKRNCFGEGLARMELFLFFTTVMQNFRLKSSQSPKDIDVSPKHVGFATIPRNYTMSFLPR
human CYP1A1, CYP1A1 (gene 1543), sequence (P04798 whole entry, looked up): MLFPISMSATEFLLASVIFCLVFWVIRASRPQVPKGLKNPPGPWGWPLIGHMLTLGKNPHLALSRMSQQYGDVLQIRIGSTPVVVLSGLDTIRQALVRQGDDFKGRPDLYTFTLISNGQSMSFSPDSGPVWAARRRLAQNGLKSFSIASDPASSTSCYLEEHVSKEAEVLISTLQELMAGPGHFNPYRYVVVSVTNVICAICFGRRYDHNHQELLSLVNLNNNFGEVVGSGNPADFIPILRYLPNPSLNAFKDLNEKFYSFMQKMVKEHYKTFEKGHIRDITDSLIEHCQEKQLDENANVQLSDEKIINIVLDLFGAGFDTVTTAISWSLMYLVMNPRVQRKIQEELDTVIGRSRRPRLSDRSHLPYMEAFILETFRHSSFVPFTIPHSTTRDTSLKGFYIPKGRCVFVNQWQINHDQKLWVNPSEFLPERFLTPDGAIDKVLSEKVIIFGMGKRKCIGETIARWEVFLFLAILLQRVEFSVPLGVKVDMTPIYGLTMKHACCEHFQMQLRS

CN(C)C(=S)SSC(=S)N(C)C
active: [1] 4.51 µM | [2] 14.8 µM | [3] 14.5 µM | [4] 13.8 µM | [5] 24.6 µM | CD38, CD38 (gene 952) 26.8 µM | CD40, CD40 (gene 958) 28 µM | [6] 28.7 µM | [7] 24.8 µM | [8] 36.6 µM | [9] 3.87 µM | [10] 18.6 µM | [11] 35.3 µM
inactive: [12]

Cc1cc(Cl)ccc1OCC(=O)O
not listed: [12] | [14] | [15] | [16]
inactive: all other assays above

Cc1c(F)c(F)c(COC(=O)C2C(/C=C(\Cl)C(F)(F)F)C2(C)C)c(F)c1F (centres undefined)
active: [2] 12.7 µM | [5] 12 µM | CD38, CD38 (gene 952) 9.52 µM | CD40, CD40 (gene 958) 32.5 µM | [7] 12.5 µM | [13] 26.6 µM | [11] 25.9 µM
inactive: [1] | [3] | [4] | [6] | [8] | [9] | [10]

COc1nc(NC(C)C)nc(NC(C)C)n1
active: [4] 9.63 µM
not listed: [12] | [14] | [15] | [16]
inactive: all other assays above

CNC(=S)S
active: [1] 8.25 µM | [2] 9.92 µM | [4] 7.49 µM | [5] 12.4 µM | CD38, CD38 (gene 952) 13.7 µM | [7] 27.5 µM | [9] 14.7 µM | [13] 11.9 µM | [11] 23.3 µM
inactive: [3] | CD40, CD40 (gene 958) | [6] | [8] | [10] | [14] | [15]

CCOC(=O)C(Cl)Cc1cc(-n2nc(C)n(C(F)F)c2=O)c(F)cc1Cl (centres undefined)
active: [13] 21.2 µM | [16] 5.46 µM
not listed: [12] | [14]
inactive: all other assays above

COc1ccc(C(c2ccc(OC)cc2)C(Cl)(Cl)Cl)cc1
inactive: [1] | [3] | [14]
active: [2] 20 µM | [4] 12.2 µM | [5] 20 µM | CD38, CD38 (gene 952) 14.9 µM | CD40, CD40 (gene 958) 15.3 µM | [6] 27.1 µM | [7] 14.4 µM | [8] 30.7 µM | [9] 31.5 µM | [10] 11.9 µM | [13] 12 µM | [11] 14.9 µM | [14] 3.76 µM
